The record followed here is ChEMBL document CHEMBL1961873, “Compounds: GSK PKIS; Assays: Nanosyn kinase panel” (2012).

The structures appear in SMILES notation.

The target in assay [1] is Serine/threonine-protein kinase PAK 6 (Homo sapiens) (UniProt Q9NQU5). The note with it: at 1 µM.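 Also: values are mean percent inhibition of PAK6 kinase.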
The subject of assay [2] is Tyrosine-protein kinase ABL1 (Homo sapiens), P00519 [E255K]. The settings on record: at 0.1 µM.
For assay [3] the test system is unchanged. The note with it: at 1 µM.
Assay [4] has as its system Tyrosine-protein kinase ABL1 (Homo sapiens), P00519 [H396P]. The settings on record: at 0.1 µM.
Assay [5] shares this test system. The settings on record: at 1 µM.
In assay [6] the test system is Tyrosine-protein kinase ABL1 (Homo sapiens), P00519 [M351T]. The note with it: at 0.1 µM.
Assay [7] has the same test system. The settings on record: at 1 µM.
Assay [8] relates to Tyrosine-protein kinase ABL1 (Homo sapiens), P00519 [Q252H]. The note with it: at 0.1 µM.
Assay [9] has the same test system. The settings on record: at 1 µM.
For assay [10], the system named is Tyrosine-protein kinase ABL1 (Homo sapiens), P00519 [T315I]. The note with it: at 0.1 µM.
The test system is the same in assay [11]. The settings on record: at 1 µM.
Assay [12] relates to Tyrosine-protein kinase ABL1 (Homo sapiens), P00519 [Y253F]. The note with it: at 0.1 µM.
Assay [13] has the same test system. The note with it: at 1 µM.
The target in assay [14] is Tyrosine-protein kinase ABL1 (Homo sapiens) (UniProt P00519). The settings on record: at 0.1 µM.
Assay [15] has the same target. The settings on record: at 1 µM.
For assay [16], the target named is ALK tyrosine kinase receptor (Homo sapiens) (UniProt Q9UM73). The settings on record: at 0.1 µM.
Assay [17] has the same target. The settings on record: at 1 µM.
Assay [18] addresses Tyrosine-protein kinase ABL2 (Homo sapiens) (UniProt P42684). The settings on record: at 0.1 µM.
The target is the same in assay [19]. The settings on record: at 1 µM.
Assay [20] deals with Tyrosine-protein kinase receptor UFO (Homo sapiens) (UniProt P30530). The settings on record: at 0.1 µM.
Tyrosine-protein kinase receptor UFO (Homo sapiens), sequence (P30530 whole entry): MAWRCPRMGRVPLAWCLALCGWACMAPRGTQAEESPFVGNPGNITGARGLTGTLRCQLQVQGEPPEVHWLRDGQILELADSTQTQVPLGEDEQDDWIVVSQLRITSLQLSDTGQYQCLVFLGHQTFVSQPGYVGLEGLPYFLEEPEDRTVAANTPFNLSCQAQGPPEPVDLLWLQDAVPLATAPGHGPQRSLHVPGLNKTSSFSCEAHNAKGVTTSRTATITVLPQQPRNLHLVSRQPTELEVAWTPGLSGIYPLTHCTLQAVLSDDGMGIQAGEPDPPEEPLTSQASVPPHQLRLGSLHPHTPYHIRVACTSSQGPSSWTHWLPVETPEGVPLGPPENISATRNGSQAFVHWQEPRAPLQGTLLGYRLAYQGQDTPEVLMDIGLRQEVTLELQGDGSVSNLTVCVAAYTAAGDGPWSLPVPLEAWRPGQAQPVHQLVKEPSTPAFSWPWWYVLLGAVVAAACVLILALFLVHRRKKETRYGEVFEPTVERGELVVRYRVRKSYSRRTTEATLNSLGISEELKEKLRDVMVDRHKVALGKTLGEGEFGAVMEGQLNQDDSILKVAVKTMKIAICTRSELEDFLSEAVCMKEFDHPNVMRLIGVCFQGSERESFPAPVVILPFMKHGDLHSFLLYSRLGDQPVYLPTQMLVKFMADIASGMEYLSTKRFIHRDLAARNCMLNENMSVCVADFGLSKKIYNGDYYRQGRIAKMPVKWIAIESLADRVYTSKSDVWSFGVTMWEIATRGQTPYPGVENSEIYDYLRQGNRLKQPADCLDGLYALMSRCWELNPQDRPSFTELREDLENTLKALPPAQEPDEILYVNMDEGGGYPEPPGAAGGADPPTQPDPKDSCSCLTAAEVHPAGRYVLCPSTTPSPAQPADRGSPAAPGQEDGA

ALK tyrosine kinase receptor (Homo sapiens), sequence (Q9UM73 19-1620 limits assumed): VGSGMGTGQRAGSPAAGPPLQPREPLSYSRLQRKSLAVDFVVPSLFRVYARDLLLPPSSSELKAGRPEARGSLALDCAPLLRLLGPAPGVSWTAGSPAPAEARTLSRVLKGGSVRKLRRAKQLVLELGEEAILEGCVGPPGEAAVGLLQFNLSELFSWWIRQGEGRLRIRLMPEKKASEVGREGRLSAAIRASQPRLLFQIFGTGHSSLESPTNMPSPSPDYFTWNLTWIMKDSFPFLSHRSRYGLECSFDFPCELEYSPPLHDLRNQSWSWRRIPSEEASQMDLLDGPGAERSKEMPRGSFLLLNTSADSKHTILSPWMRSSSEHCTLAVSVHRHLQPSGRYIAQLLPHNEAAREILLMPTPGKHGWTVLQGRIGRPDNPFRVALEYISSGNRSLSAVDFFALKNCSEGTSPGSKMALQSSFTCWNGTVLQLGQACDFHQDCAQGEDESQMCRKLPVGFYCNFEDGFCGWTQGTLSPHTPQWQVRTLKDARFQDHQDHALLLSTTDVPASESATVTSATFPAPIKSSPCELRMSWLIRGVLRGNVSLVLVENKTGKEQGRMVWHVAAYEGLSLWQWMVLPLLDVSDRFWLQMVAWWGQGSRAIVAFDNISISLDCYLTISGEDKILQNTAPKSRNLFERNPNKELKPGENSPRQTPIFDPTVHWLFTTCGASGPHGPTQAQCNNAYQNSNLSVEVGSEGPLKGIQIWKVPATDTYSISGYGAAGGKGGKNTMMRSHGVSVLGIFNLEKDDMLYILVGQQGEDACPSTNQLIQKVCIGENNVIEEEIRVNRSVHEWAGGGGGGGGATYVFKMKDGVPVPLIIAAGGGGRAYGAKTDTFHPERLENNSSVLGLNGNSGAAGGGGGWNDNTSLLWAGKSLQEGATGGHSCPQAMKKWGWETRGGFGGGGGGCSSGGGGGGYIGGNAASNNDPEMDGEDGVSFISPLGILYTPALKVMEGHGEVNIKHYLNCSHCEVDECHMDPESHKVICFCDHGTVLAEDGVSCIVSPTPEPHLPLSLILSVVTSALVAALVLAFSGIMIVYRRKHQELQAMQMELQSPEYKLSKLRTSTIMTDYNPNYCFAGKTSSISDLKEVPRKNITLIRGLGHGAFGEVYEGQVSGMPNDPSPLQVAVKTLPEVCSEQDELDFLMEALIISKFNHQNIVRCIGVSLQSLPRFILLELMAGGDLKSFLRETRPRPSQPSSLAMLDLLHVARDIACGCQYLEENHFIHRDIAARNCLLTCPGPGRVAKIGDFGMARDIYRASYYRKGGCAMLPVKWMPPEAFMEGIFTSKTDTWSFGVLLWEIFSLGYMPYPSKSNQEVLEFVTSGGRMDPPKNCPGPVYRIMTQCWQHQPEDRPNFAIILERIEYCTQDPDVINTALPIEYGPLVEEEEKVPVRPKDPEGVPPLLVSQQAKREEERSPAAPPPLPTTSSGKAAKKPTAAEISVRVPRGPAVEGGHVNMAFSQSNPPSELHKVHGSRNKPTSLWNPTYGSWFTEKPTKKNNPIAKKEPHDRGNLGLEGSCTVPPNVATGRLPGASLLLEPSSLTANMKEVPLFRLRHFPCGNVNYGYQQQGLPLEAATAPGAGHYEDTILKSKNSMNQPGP
Tyrosine-protein kinase ABL2 (Homo sapiens), sequence (P42684 whole entry): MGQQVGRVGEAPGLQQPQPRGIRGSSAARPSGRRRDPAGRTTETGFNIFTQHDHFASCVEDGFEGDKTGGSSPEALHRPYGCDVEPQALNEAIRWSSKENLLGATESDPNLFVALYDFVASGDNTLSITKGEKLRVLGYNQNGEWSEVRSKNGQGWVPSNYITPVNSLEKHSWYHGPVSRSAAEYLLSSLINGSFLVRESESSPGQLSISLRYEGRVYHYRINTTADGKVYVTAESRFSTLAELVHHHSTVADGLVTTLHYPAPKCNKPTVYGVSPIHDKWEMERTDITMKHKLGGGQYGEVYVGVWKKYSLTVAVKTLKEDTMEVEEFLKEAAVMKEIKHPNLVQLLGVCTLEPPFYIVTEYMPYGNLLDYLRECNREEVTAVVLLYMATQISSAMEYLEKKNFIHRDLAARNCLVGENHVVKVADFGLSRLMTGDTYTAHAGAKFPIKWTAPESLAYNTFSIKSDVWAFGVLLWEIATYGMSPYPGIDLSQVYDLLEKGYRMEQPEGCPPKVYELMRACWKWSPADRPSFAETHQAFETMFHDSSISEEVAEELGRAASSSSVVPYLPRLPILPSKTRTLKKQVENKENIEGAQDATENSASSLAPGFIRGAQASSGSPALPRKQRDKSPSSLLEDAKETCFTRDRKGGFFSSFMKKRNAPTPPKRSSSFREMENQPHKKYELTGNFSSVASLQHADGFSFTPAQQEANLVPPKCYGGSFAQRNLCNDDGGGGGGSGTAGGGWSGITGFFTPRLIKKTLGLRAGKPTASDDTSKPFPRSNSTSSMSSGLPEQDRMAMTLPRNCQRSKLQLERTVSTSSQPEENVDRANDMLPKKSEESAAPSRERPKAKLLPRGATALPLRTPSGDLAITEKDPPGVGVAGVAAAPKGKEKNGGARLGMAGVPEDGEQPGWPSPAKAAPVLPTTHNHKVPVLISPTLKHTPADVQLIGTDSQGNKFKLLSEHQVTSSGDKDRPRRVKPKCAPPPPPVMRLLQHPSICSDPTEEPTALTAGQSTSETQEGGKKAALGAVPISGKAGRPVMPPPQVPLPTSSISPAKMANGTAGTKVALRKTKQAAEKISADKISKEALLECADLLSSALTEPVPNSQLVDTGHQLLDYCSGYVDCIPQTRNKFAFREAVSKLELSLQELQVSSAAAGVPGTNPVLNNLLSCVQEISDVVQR
Serine/threonine-protein kinase PAK 6 (Homo sapiens), sequence (Q9NQU5 whole entry, looked up): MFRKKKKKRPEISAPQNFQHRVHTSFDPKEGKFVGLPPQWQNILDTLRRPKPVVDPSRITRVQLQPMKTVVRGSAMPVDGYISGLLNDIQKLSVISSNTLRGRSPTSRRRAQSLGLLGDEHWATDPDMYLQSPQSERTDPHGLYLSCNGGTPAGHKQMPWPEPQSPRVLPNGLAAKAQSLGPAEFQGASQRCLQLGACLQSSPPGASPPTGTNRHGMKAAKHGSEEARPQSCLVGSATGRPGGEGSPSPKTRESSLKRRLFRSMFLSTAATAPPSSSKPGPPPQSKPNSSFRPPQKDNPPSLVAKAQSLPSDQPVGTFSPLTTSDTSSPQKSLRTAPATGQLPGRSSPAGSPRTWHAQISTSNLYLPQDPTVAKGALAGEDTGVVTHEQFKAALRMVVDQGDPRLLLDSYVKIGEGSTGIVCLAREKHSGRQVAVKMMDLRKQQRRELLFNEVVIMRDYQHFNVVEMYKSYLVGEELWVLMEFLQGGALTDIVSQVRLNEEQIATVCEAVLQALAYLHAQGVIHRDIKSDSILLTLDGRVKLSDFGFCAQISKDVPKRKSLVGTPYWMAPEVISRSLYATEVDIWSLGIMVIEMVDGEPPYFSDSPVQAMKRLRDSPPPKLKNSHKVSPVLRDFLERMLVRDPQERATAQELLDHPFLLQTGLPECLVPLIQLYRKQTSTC

Consider `COc1cccc(-n2ncc3c(N/N=C/c4ccc(F)cc4)ncnc32)c1`, for which the inhibition in assay [1] worked out at 5.5%; in assay [2], 44.1%; in assay [3], 79.3%; in assay [4] it was 51.2%; in assay [5], 84.5%; in assay [6] it was 51.7%. Moreover, the inhibition in assay [7] was 85.4%; in assay [8], 63.6%; in assay [9], 88.8%; in [10], 12.8%; in assay [11], 38.8%; in [12], 58.5%. For the same compound, the inhibition in assay [13] was 86.1%; in [14] it was 21.1%; in [15], 75.8%; in assay [16], 2.82%; in assay [17], 3.76%; in [18], 9.51%. Also, the inhibition in assay [19] was 57.9%; in [20], -4.72%.
For `CNC(=O)c1cncc(/C=C/c2ccccc2Cl)c1`, the inhibition in [1] is 3.32%; in assay [2] it was -0.16%; in assay [3], 14.2%; in [4], 2.14%; in assay [5] it was 24.1%; in assay [6], 3.34%. In addition, the inhibition was found to be 20% in [7]; 1.38% in assay [8]; 17.3% in assay [9]; 0.79% in assay [10]; 8.51% in assay [11]; 3.01% in assay [12]. Also, the inhibition in [13] was determined as 27%; in [14], 7.06%; in assay [15] it was 33.6%; in assay [16], 0.91%; in [17], 0.92%; in assay [18], 4.13%. Moreover, the inhibition in [19] turned out to be 21.1%; in assay [20], 4.02%.
`CCn1c(-c2nonc2N)nc2c(C#CC(C)(C)O)nc(OC[C@H](N)c3ccccc3)cc21`: the inhibition in assay [1] was 77.3%; in assay [2] it was -1.28%; in assay [3], -0.66%; in assay [4] it was 1.67%; in assay [5] it was 2.25%; in [6], 0.72%. Also, the inhibition in [7] worked out at 1.98%; in assay [8], 1.23%; in assay [9], 1.98%; in assay [10] it was 0.64%; in [11] it was 7.77%; in [12], 0.1%. The inhibition in [13] stood at 2.5%; in [14], 2.86%; in assay [15] it was 2.9%; in [16], 5.79%; in assay [17], 9.07%; in [18], 2.63%. Besides, the inhibition is 3.84% in assay [19] and -1.29% in assay [20].
On to `CCn1c(-c2nonc2N)nc2ccccc21`, for which the inhibition was -4.14% in [1]; 3.43% in [2]; 2.16% in [3]; 3.5% in assay [4]; 0.21% in assay [5]; 2.29% in assay [6]. Besides, the inhibition in assay [7] was -3.04%; in assay [8], 4.29%; in assay [9], 0.56%; in [10] it was 2.3%; in [11] it was 1.53%; in assay [12] it was 3.97%. Besides, the inhibition amounted to 4.13% in assay [13]; 4.4% in assay [14]; 6.01% in [15]; 1.5% in assay [16]; 8.1% in assay [17]; 4.04% in assay [18]. The inhibition in assay [19] was 3%; in assay [20], -0.67%.
On to `COc1cc(/C=N/Nc2ncnc3[nH]ncc23)ccc1O`, for which the inhibition in assay [1] worked out at 4.44%; in [2] it was 36.5%; in assay [3], 83.4%; in assay [4], 45.9%; in [5], 87.6%; in [6], 42.9%. Moreover, the inhibition was determined as 87.9% in [7]; 47.9% in assay [8]; 88.3% in assay [9]; 8.14% in [10]; 47.4% in [11]; 52.5% in [12]. In addition, the inhibition amounted to 87.3% in assay [13]; 35.1% in assay [14]; 78.9% in [15]; 1.72% in assay [16]; 8.84% in assay [17]; 15.6% in [18]. Also, the inhibition in assay [19] was 65.7%; in [20], -3.29%.
As for `CC(=O)Nc1cccc(C#Cc2cncnc2Nc2ccc(OCc3cccc(F)c3)c(Cl)c2)c1`, the inhibition was -5.42% in assay [1]; -0.36% in [2]; 1.79% in [3]; 2.77% in [4]; 1.25% in [5]; 1.83% in [6]. The inhibition stood at 2.92% in [7]; 2.53% in assay [8]; 2.16% in assay [9]; 1.92% in assay [10]; 1.79% in [11]; 0.83% in assay [12]. For the same compound, the inhibition in assay [13] was 3.28%; in assay [14] it was 4.43%; in [15], 8.55%; in assay [16], 1.96%; in assay [17], 6.45%; in assay [18], 2.39%. Also, the results for the inhibition in assay [19] and in assay [20] were 5.22% and 1.64%, respectively.
For the compound `CCNC(=O)O[C@H]1CN[C@H](C#Cc2cc3ncnc(Nc4ccc(OCc5cccc(F)c5)c(Cl)c4)c3s2)C1`, the inhibition was 4.55% in [1]; 4.1% in [2]; 2.82% in [3]; 3.17% in assay [4]; 2.6% in [5]; 2.39% in assay [6]. In addition, the inhibition in [7] is 0.66%; in [8], 2.61%; in assay [9], 2.16%; in assay [10] it was 1.66%; in assay [11], 1.84%; in assay [12], 3.4%. Further, the inhibition in assay [13] is 1.32%; in assay [14] it was 3.63%; in [15], 4.84%; in assay [16], 1.85%; in assay [17], 4.55%; in assay [18] it was 3.5%. Also, the inhibition in assay [19] is 5.21%; in [20], -3.44%.
`NC(=O)c1sc(-n2cnc3ccc(C(F)(F)F)cc32)cc1OCc1ccccc1Br`: the inhibition is -7.15% in assay [1]; 3.08% in assay [2]; 2.1% in [3]; 3.37% in [4]; 3.08% in [5]; 1.6% in assay [6]. For the same compound, the inhibition in assay [7] was determined as 3.37%; in [8], 3.06%; in assay [9] it was 3.55%; in assay [10], 1.98%; in assay [11], 3.2%; in [12] it was 3.65%. Further, the inhibition in [13] is 2.05%; in [14], 2.31%; in assay [15], 4.26%; in assay [16] it was 1.39%; in assay [17] it was 3.73%; in assay [18], 1.79%. The results for the inhibition in assay [19] and in [20] were 2.59% and -8.18%, respectively.
On to `CN(C)CCOc1ccc(-c2nc(-c3ccncc3)c(-c3ccc4c(c3)CC/C4=N\O)[nH]2)cc1`, for which the inhibition in assay [1] was 9.98%; in assay [2], 4.28%; in assay [3], 17.5%; in [4], 8.42%; in [5], 34.1%; in assay [6], 6.36%. In addition, the inhibition in [7] is 30.4%; in [8], 10.1%; in [9], 45.1%; in assay [10], 8.51%; in assay [11] it was 41.9%; in assay [12], 10.2%. For the same compound, the inhibition in assay [13] came to 40.1%; in [14] it was 6.41%; in [15], 40.7%; in [16] it was 2.17%; in assay [17], 8.67%; in assay [18], 4.57%. In addition, the results for the inhibition in assay [19] and in assay [20] were 19.4% and -2.86%, respectively.
In the case of `CC(C)(CO)CNC(=O)c1ccc2c(c1)/C(=N/Nc1ccc(S(N)(=O)=O)cc1)C(=O)N2`, the inhibition was 1.5% in assay [1]; -0.35% in assay [2]; 9% in assay [3]; -2.04% in [4]; 9.98% in assay [5]; -0.43% in [6]. Further, the inhibition in [7] is 9.9%; in [8] it was -0.04%; in assay [9], 9.08%; in [10] it was -2%; in assay [11], 8.62%; in [12] it was -0.6%. Further, the inhibition was 12.8% in assay [13]; -2.29% in assay [14]; 10.7% in assay [15]; -0.91% in [16]; -1.23% in assay [17]; -1.16% in assay [18]. For the same compound, the results for the inhibition in assay [19] and in assay [20] were 3.31% and 1.56%, respectively.
On to `CNC(=O)c1cccc(C#Cc2cncnc2Nc2ccc(OCc3cccc(F)c3)c(Cl)c2)c1`, for which the inhibition in [1] amounted to 0.68%; in assay [2], 0.14%; in assay [3] it was 0.64%; in [4], 0.79%; in [5], 1.44%; in assay [6], 0.11%. The inhibition in assay [7] came to 2.15%; in [8], 1.53%; in assay [9], 2.58%; in [10] it was 1.23%; in assay [11] it was 2.43%; in assay [12], 0.77%. Besides, the inhibition in assay [13] was determined as 3.36%; in [14], 0.98%; in assay [15], 5.91%; in assay [16], 1.88%; in [17], 3.83%; in assay [18], 2.79%. Further, the results for the inhibition in assay [19] and in assay [20] were 4.76% and -1.87%, respectively.
In the case of `CCN(CC)S(=O)(=O)c1ccc(OC)c(Nc2ncc(-c3ccccc3)o2)c1`, the inhibition in assay [1] stood at 4.66%; in assay [2], 1.69%; in assay [3], 28.2%; in assay [4] it was 4.61%; in assay [5] it was 32.8%; in [6], 6.41%. For the same compound, the inhibition in [7] was 38.4%; in [8], 5.31%; in assay [9] it was 38.5%; in assay [10], 1.63%; in assay [11] it was 8.65%; in [12] it was 9.09%. For the same compound, the inhibition came to 41.8% in assay [13]; 3.01% in assay [14]; 28.1% in assay [15]; 0.5% in assay [16]; 4.19% in assay [17]; 6.09% in [18]. Besides, the inhibition in assay [19] is 36.6%; in assay [20], 0.5%.
For the compound `N#Cc1c(NC(=O)CN2CCOCC2)sc2c1CCCC2`, the inhibition was -4.27% in [1]; 3.47% in assay [2]; 4.25% in assay [3]; 2.48% in assay [4]; 5.61% in assay [5]; 1.25% in assay [6]. Also, the inhibition in [7] is 4.91%; in assay [8], 1.82%; in assay [9], 4.61%; in [10], 2.58%; in [11], 5.24%; in [12], 5.91%. Further, the inhibition amounted to 7.6% in [13]; 6.98% in [14]; 7.71% in assay [15]; 3.56% in [16]; 8.62% in assay [17]; 5.84% in assay [18]. The results for the inhibition in assay [19] and in assay [20] were 5.84% and -5.02%, respectively.
